Data from PubChem BioAssay (Tox21).
A number with no mark means an inactive call. Results filed as inconclusive are left out. Entries that show only a call come without a potency. The source made the active and inactive calls. Unless noted, calls come from the whole dose curve; as a rule, active = well fitted curve in the direction sought with a large enough effect in the repeat runs; inconclusive = weak or mixed curves; inactive = flat fitted curve, though single readings scatter.

How the values were obtained:
[1] = qHTS assay to test for compound auto fluorescence at 535 nm (green) in HEK293 cells (AID 720680)
[2] = qHTS assay to test for compound auto fluorescence at 460 nm (blue) in HEK293 cell free culture (AID 720681)
Outline: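 Test compounds were pinned into cell-free culture medium (DMEM with 10% FBS) and fluorescence was read directly at Ex/Em 405/460 nm. Signals were expressed as fluorescence equivalents of triamterene, with DMSO vehicle as control.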

[3] = qHTS assay to test for compound auto fluorescence at 535 nm (green) in HEK293 cell free culture (AID 720682)
Outline: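 Steps: dispense DMEM/10% FBS into empty wells; pin in compound or DMSO; measure fluorescence at 485/535 nm. Values are fluorescein equivalents.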

[4] = qHTS assay to test for compound auto fluorescence at 590 nm (red) in HEK293 cell free culture (AID 720683)
Outline: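 Tox21 10K library compounds were pinned into cell-free DMEM with 10% FBS and fluorescence was read at excitation 540 nm. Activity is expressed as Rose Bengal sodium equivalency.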

[5] = qHTS assay to test for compound auto fluorescence at 590 nm (red) in HepG2 cell free culture (AID 720684)
Outline: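 Ex 540 / Em 590 nm read of compound in cell-free MEM (10% FBS). Rose Bengal sodium reference.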

[6] = qHTS assay to test for compound auto fluorescence at 460 nm (blue) in HepG2 cell free culture (AID 720685)
Outline: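 Cell-free plates of MEM plus 10% FBS received 23 nL compound or DMSO vehicle; blue-channel (405/460 nm) intensity scored against triamterene as reference fluorophore.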

[7] = qHTS assay to test for compound auto fluorescence at 535 nm (green) in HepG2 cell free culture (AID 720686)
[8] = qHTS assay to test for compound auto fluorescence at 460 nm (blue) in HepG2 cells (AID 720687)
Outline: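 Cells (2,000/well in MEM with 10% FBS) attached overnight at 37 C, then were exposed to compound or DMSO for 1 hr at 37 C, 5% CO2. Fluorescence read at Ex/Em 405/460 nm, expressed as triamterene-equivalent signal.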

[9] = target: Glucocorticoid receptor (Homo sapiens) (UniProt P04150); assay: qHTS assay to identify small molecule agonists of the glucocorticoid receptor (GR) signaling pathway (AID 720691; active = well fitted activation curve with a large enough effect in the signal ratio in the repeat runs, not every such curve was filed as active; the % refers to the signal ratio)
Outline: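 HeLa GR-bla reporter line; cells pre-incubated 4 h, compound in DMSO 18 h at 37 C; LiveBLAzer B/G FRET substrate 2 h RT; fluorescence intensity read-out.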

[10] = target: Glucocorticoid receptor (Homo sapiens) (UniProt P04150); assay: qHTS assay to identify small molecule antagonists of the glucocorticoid receptor (GR) signaling pathway (AID 720692; active = well fitted inhibition curve with a large enough effect in the signal ratio in the repeat runs, not every such curve was filed as active; the % refers to the signal ratio; note: potency is the fitted concentration of half-maximal effect)
Outline: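 Read-out: beta-lactamase FRET substrate fluorescence, 2 h at room temperature, in HeLa cells stably carrying a GRE-driven bla reporter. Compounds were co-incubated with 5 nM dexamethasone agonist (final) for 18 h at 37 C.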

Sequence of Glucocorticoid receptor (Homo sapiens) (P04150 whole entry, looked up): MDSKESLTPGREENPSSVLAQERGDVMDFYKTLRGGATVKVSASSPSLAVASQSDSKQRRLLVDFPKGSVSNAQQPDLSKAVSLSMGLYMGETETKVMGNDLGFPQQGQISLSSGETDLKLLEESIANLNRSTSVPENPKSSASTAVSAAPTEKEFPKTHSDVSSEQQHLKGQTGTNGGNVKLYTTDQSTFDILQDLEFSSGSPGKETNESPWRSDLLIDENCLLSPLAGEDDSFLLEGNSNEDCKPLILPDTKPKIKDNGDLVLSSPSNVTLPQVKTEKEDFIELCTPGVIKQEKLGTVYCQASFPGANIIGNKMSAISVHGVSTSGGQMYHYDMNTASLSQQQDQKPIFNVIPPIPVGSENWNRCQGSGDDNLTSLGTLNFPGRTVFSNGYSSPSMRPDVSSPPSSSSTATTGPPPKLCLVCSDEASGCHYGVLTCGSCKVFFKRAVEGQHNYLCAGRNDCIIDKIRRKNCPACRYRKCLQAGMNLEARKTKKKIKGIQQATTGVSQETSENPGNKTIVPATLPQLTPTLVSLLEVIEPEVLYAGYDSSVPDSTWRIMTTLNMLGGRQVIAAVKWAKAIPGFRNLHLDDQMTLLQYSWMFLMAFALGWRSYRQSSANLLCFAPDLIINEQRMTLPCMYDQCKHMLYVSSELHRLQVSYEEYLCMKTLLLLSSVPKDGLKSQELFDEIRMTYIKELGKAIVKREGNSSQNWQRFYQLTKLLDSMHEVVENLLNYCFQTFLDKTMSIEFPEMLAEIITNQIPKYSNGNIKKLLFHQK

SMILES | outcome [1] | outcome [2] | outcome [3] | outcome [4] | outcome [5] | outcome [6] | outcome [7] | outcome [8] | outcome [9] | Potency [10] | fluorescence, % of fluorescein [1] | fluorescence, % of fluorescent control [2] | activity change [3] | fluorescence, % of fluorescent control [4] | fluorescence, % of Rose Bengal [5] | fluorescence, % of fluorescent control [6] | fluorescence, % of fluorescein control [7] | fluorescence, % of fluorescent control [8]
C[N+](=O)[O-] | inactive | inactive | inactive | inactive | inactive | inactive | inactive | inactive | inactive |  |  |  |  |  |  |  |  | 
C#C[C@]1(O)C=C[C@H]2[C@@H]3CCC4=CC(=O)CC[C@@H]4[C@H]3CC[C@@]21CC | inactive | inactive | inactive | inactive | inactive | inactive | inactive | inactive | inactive |  |  |  |  |  |  |  |  | 
CN1C[C@@H](NS(=O)(=O)N(C)C)C[C@@H]2c3cccc4c3c(cn4C)C[C@H]21 | inactive | inactive | inactive | inactive | inactive | inactive | inactive | inactive | inactive | inactive |  |  |  |  |  |  |  | 
CC(Oc1ccc(Oc2ncc(C(F)(F)F)cc2Cl)cc1)C(=O)O (stereo not given) | inactive | inactive | inactive | inactive | inactive | inactive | inactive | inactive | inactive |  |  |  |  |  |  |  |  | 
OC(c1ccccc1)(c1ccccc1)C1CCNCC1 |  |  |  |  |  |  |  |  | inactive |  | 0.0137% [at 18.6 µM] | 0.0014% [at 18.6 µM] | 0.0163% [at 18.6 µM] | 0.068% [at 18.6 µM] | -0.191% [at 18.6 µM] | -0.0381% [at 18.6 µM] | -0.0573% [at 18.6 µM] | 0.186% [at 18.6 µM]
OC(c1ccc(F)cc1)(c1cncnc1)c1ccccc1Cl (stereo not given) | inactive | inactive | inactive | inactive | inactive | inactive | inactive | inactive | inactive |  |  |  |  |  |  |  |  | 
Cc1coc2c1CCC(C)C2 (stereo not given) | inactive | inactive | inactive | inactive | inactive | inactive | inactive | inactive | inactive |  |  |  |  |  |  |  |  | 
CC(C=O)Cc1ccc2c(c1)OCO2 (stereo not given) | inactive | inactive | inactive | inactive | inactive | inactive | inactive | inactive | inactive |  |  |  |  |  |  |  |  | 
CNC(=O)Oc1ccc(N(C)C)c(C)c1 | inactive | inactive | inactive | inactive | inactive | inactive | inactive | inactive | inactive | inactive |  |  |  |  |  |  |  | 
COc1cccc(C(=O)NN(C(=O)c2cc(C)cc(C)c2)C(C)(C)C)c1C | inactive | inactive | inactive | inactive | inactive | inactive | inactive | inactive |  |  |  |  |  |  |  |  |  | 
C[N+](C)=CCl | inactive | inactive | inactive | inactive | inactive | inactive | inactive | inactive | inactive |  |  |  |  |  |  |  |  | 
CC(CCc1ccccc1)NC(C)C(O)c1ccc(O)cc1 (stereo not given) | inactive | inactive | inactive | inactive | inactive | inactive | inactive | inactive | inactive |  |  |  |  |  |  |  |  | 
CC(C1CC1)C(O)(Cn1cncn1)c1ccc(Cl)cc1 (stereo not given) | inactive | inactive | inactive | inactive | inactive | inactive | inactive | inactive |  |  |  |  |  |  |  |  |  | 
ClC(Cl)Br | inactive | inactive | inactive | inactive | inactive | inactive | inactive | inactive | inactive |  |  |  |  |  |  |  |  | 
CN1CCC(O)(c2ccc(F)cc2)C(C(=O)c2ccc(F)cc2)C1 (stereo not given) | inactive | inactive | inactive | inactive | inactive | inactive | inactive | inactive | inactive |  |  |  |  |  |  |  |  | 
CCCCOC(=O)c1ccccc1C(=O)O | inactive | inactive | inactive | inactive | inactive | inactive | inactive | inactive |  |  |  |  |  |  |  |  |  | 
COc1cc(OC)nc(NC(=O)NS(=O)(=O)c2ncccc2C(=O)N(C)C)n1 | inactive | inactive | inactive | inactive | inactive | inactive | inactive | inactive | inactive |  |  |  |  |  |  |  |  | 
Cc1nc(N)nc(N)n1 | inactive | inactive | inactive | inactive | inactive | inactive | inactive | inactive | inactive |  |  |  |  |  |  |  |  | 
N#Cc1c(Cl)cccc1Cl | inactive | inactive | inactive | inactive | inactive | inactive | inactive | inactive | inactive |  |  |  |  |  |  |  |  | 
CC1(C)COP(Oc2ccccc2)OC1 | inactive | inactive | inactive | inactive | inactive | inactive | inactive | inactive | inactive | inactive |  |  |  |  |  |  |  | 
CCOP(=S)(OCC)Oc1cc(-c2ccccc2)on1 | inactive | inactive | inactive | inactive | inactive | inactive | inactive | inactive | inactive | inactive |  |  |  |  |  |  |  | 
c1cc2c(c(N3CCNCC3)c1)OCCO2 | inactive | inactive | inactive | inactive | inactive | inactive | inactive | inactive | inactive | inactive |  |  |  |  |  |  |  | 
Cc1ncc2n1-c1ccc(Cl)cc1C(c1ccccc1F)=NC2 | inactive | inactive | inactive | inactive | inactive | inactive | inactive | inactive | inactive | 16.9 µM (active) |  |  |  |  |  |  |  | 
